Results published in PubChem BioAssay AID720580 (National Center for Advancing Translational Sciences (NCATS), 2013).
In all, about 330,000 compounds went through this assay and about 1,500 (0.45%) were called active. Not shown: some 6% with an inconclusive outcome. Calls come from the whole dose curve; tested in A549 cells. Only a selection was taken, and actives are over-represented in it overall.

test: qHTS for Stage-Specific Inhibitors of Vaccinia Orthopoxvirus: Venus Reporter Primary qHTS; settings: Vaccinia virus Venus reporter expression, fluorescence; series mostly up to 36.5 µM; activity change, negative = inhibition: at the top concentration; note: nearly all actives have a fitted effect of over 30% in size
% is set by controls: 0 for no effect and ±100 for the full control effect; potency is the fitted concentration of half-maximal effect.

Row | SMILES | activity change, negative = inhibition | Potency
1 | O=c1c(-c2cccc(Cl)c2)c[nH]n1-c1ccccc1 | -15.6% (inactive) | –
2 | CCOC(=O)C1C(C)C(C(C)(C)C)N(S(=O)(=O)c2ccc(C)cc2)C1c1ccccc1 (configuration not stated) | -24.5% (inactive) | –
3 | Cc1noc(C)c1COc1ccc2ccc(=O)oc2c1 | -14.6% (inactive) | –
4 | O=C(CSc1nc2ccccc2[nH]1)Nc1nc(-c2ccccc2)c(-c2ccccc2)o1 | -7.22% (inactive) | –
5 | C#CCOCCOCCOCCNc1nc(N2CCN(C(=O)[C@H](CCC(=O)O)n3cc(CN)nn3)CC2)nc(N2CCN(C(=O)[C@H](CCC(=O)O)n3cc(CN)nn3)CC2)n1 | -8.97% (inactive) | –
6 | CCCc1c(-c2ccccc2F)ncn1Cc1ccccc1OC | -12.8% (inactive) | –
7 | COc1ccc(C(O)C(O)(C(=O)OC(C)C)c2ccc(C)cc2)cc1 (configuration not stated) | -12.4% (inactive) | –
8 | C#CCOCCOCCOCCNc1nc(N2CCN(C(=O)Cn3cc(CCO)nn3)CC2)nc(N2CCN(C(=O)Cn3cc(CCCN=C(N)N)nn3)CC2)n1 | -1.69% (inactive) | –
9 | CCn1c(=O)c(=O)[nH]c2c(=O)oc3ccc(S(=O)(=O)Nc4ccc(OC)cc4)cc3c21 | -8.32% (inactive) | –
10 | Cc1cc(C)n2c(NCc3ccccc3)c(CC(C)C)nc2n1 | 18.6% (inactive) | –
11 | COC(=O)C1=CN(c2c(C)cc(C)cc2C)C(N)=C(C#N)C1c1cccc(F)c1 (configuration not stated) | -25.6% (inactive) | –
12 | CC[C@H]1CN2CCc3cc(OC)c(OC)cc3[C@@H]2C[C@@H]1C[C@H]1NCCc2cc(OC)c(OC)cc21 | – | 0.562 µM (active)
13 | COC(=O)C1(C(=O)OC)C[C@H](c2ccccc2)N(Cc2ccccc2OC)[C@@H]1c1ccccc1 | -4.94% (inactive) | –
14 | CN(C)C(=O)c1coc2nc3ccccc3nc12 | 31.2% (inactive) | –
15 | O=C(NCc1ccccc1)C(c1ccc(F)cc1)N1CCN(C(=O)C2CCCO2)CC1 (configuration not stated) | -11.6% (inactive) | –
16 | Cc1ccc(NC(=O)Nc2cccc(C(F)(F)F)c2)nc1 | -3.51% (inactive) | –
17 | COc1cccc(CNCCc2c[nH]c3ccccc23)c1OCc1ccccc1F | – | 10 µM (active)
18 | C#CCOCCOCCOCCNc1nc(N2CCN(C(=O)[C@H](CCCCN)n3cc(CCC(=O)O)nn3)CC2)nc(N2CCN(C(=O)[C@H](CCCCN)n3cc(CC(C)O)nn3)CC2)n1 (some centres not stated) | -7.26% (inactive) | –
19 | CCOC(=O)c1cc2cc(OC)ccc2n1C1CCN(C)CC1 | -26.8% (inactive) | –
20 | COC(=O)C1CCCCN1Cc1ccc2c(c1)CN(Cc1cc(OC)c3c(c1)OCO3)CCO2 (configuration not stated) | -4.65% (inactive) | –
21 | Cc1ccc(C)c(S(=O)(=O)n2nc(C)c(S(=O)(=O)N3CCC(C)CC3)c2C)c1 | 3.55% (inactive) | –
22 | CCC(C)CN1C(=O)CSCC1(C)C(=O)NCc1ccccc1 (configuration not stated) | -10.8% (inactive) | –
23 | COc1ccccc1Cc1c(-c2ccc(Cl)cc2)nc2c3ccccc3ccn12 | -4.99% (inactive) | –

Row | SMILES | activity change, negative = inhibition | Potency
24 | Cn1c(=O)[nH]c(=O)c2c1nc(N1CCN(CCO)CC1)n2CCSc1nc2ccccc2s1 | -9.09% (inactive) | –
25 | CCCCC(=O)N/N=C/c1c(O)n(CC)c(=S)n(CC)c1=O | – | 12.6 µM (active)
26 | O=C1NC(Nc2nc3ccccc3s2)(C(F)(F)F)C(=O)N1C1CCCCC1 (configuration not stated) | – | 10 µM (active)
27 | CC(=O)OC1C2(CC3N4C(=O)C5(CO)SSC4(CC31O)C(=O)N5C)OC(C)C(C)(C)C2=O (configuration not stated) | – | 3.16 µM (active)
28 | CC1(C(=O)Nc2ccc3c(c2)OCCO3)CCN1C(=O)Cc1cc(F)ccc1F (configuration not stated) | -1.79% (inactive) | –
29 | COc1ccc(Cc2nnc(N/N=C/c3ccccc3O)[nH]c2=O)cc1OC | – | 1.26 µM (active)
30 | O=C(N/N=C/c1cccc(OCc2ccccc2)c1)c1ccc(Br)o1 | -10.1% (inactive) | –
31 | O=C(NCc1ccc(F)cc1)c1cc(C2CCCCN2C(=O)C2CCCCC2)on1 (configuration not stated) | -14.1% (inactive) | –
32 | C/C(=N\NC(=O)Cc1ccc(Cl)cc1)c1ccccn1 | – | 6.31 µM (active)
33 | COC1=C(N2CCOCC2)C(=O)c2ccccc2C1=O | 5.75% (inactive) | –
34 | CCOC(=O)C1=CC[C@@H](c2ccccc2)N(S(=O)(=O)c2ccc(C)cc2)[C@H]1c1ccc(CC)cc1 | 2.38% (inactive) | –
35 | COc1ccc(OC)c(Cc2cnc3nc(N)nc(N)c3c2C)c1 | – | 1.12 µM (active)
36 | N#Cc1cccc(NC(=O)c2cc(C3CCCCN3C(=O)CCc3ccccc3)on2)c1 (configuration not stated) | -6.64% (inactive) | –
37 | COc1ccc(OC)c(NC(=O)C2(C)CCN2C(=O)Cc2ccccc2)c1 (configuration not stated) | -2.79% (inactive) | –
38 | CCc1nc2c(OCc3cccc(OC)c3)cccn2c1N(C)C(=O)C(C)C | -15.6% (inactive) | –
39 | CCC(CC)C(=O)N1CCc2cc(OC)c(OC)cc2C1COc1ccc(F)cc1 (configuration not stated) | -6.92% (inactive) | –
40 | C#CCOCCOCCOCCNc1nc(N2CCN(C(=O)Cn3cc(CCO)nn3)CC2)nc(N2CCN(C(=O)[C@H](CCCCN)n3cc(CCCC)nn3)CC2)n1 | 7.77% (inactive) | –
41 | CCC(C)N(c1ccc(/C=C/c2ccnc3ccccc23)cc1)C(C)CC (configuration not stated) | 25.9% (inactive) | –
42 | COc1ccc(OCC(O)CNCCNc2nccc(C(F)(F)F)n2)cc1 (configuration not stated) | -14.2% (inactive) | –
43 | COc1ccc(OC)c(NC(=O)c2sc3nc(C)cc(C)c3c2N)c1 | -20.7% (inactive) | –
44 | COc1ccc(NC(=O)C2Cc3c(-c4ccc5c(c4)OCO5)ccnc3O2)cn1 (configuration not stated) | -22.3% (inactive) | –
45 | Cc1cc(Br)cn2c(Cc3ccccc3C(F)(F)F)c(C3CCCCC3)nc12 | -2.66% (inactive) | –
46 | CCCCCc1c(-c2cccc(Br)c2)ncn1CCc1ccccc1OC | 0.147% (inactive) | –

Row | SMILES | activity change, negative = inhibition | Potency
47 | Cc1ccc(CCC(=O)Nc2ncc(Cc3cc(Cl)ccc3Cl)s2)o1 | – | 4.47 µM (active)
48 | CCCCCc1c(Cc2ccccc2)ncn1CCc1ccccc1OC | – | 1.41 µM (active)
49 | Cc1ccc(NC(=O)NC(=O)c2ccccc2)cc1F | -7.1% (inactive) | –
50 | C/C(=N\NC(=O)Cc1ccc(Br)cc1)c1cccnc1 | -10.3% (inactive) | –
51 | CNC(=O)c1cccc2nc3ccccc3nc12 | – | 6.31 µM (active)
52 | CCCCCn1nnnc1C1c2ccccc2C(=O)N1Cc1ccco1 (configuration not stated) | 0.846% (inactive) | –
53 | Cc1ccc(-c2nn(-c3ccccc3)cc2/C=N/NC(=O)c2ccc3c(c2)OCO3)cc1 | -19.4% (inactive) | –
54 | COC(=O)[C@]12CCCCC=C1N(Cc1ccco1)C(=O)[C@H](CC(=O)NCC1CCCCC1)C2 | -1.07% (inactive) | –
55 | CN(C)Cc1cn(-c2ccccc2)nc1-c1ccccc1 | -25.3% (inactive) | –
56 | CC(C)OC(=O)c1ccc(COc2ccc3ccc(=O)oc3c2)o1 | -3.73% (inactive) | –
57 | CN(C)C1=C2C=CC=CC2/C(=C2/C=Cc3ccccc32)C=C1 (configuration not stated) | -11.3% (inactive) | –
58 | CC(C)C[C@H](CO)Nc1nc(N(C)c2cccc(Cl)c2)c2ncn(C(C)C)c2n1 | -28.6% (inactive) | –
59 | CCC(C)N1C(=O)S/C(=C/c2ccc(Sc3nc4ccccc4[nH]3)o2)C1=O (configuration not stated) | – | 11.2 µM (active)
60 | CC(=O)Nc1cccc(-c2csc(Nc3cccc(C)n3)n2)c1 | -23.1% (inactive) | –
61 | CCCCCCCCCCOC(=O)Cn1c(COc2cccc(OC)c2)[n+](C)c2ccccc21 | – | 11.2 µM (active)
62 | O=C(Nc1ccccc1)c1ccc2c(c1)OCCCO2 | -17.9% (inactive) | –
63 | COC(=O)C1(C(=O)OC)C/C=C\CN(S(=O)(=O)c2ccccc2[N+](=O)[O-])CCC1 | 5.58% (inactive) | –
64 | O=Cc1cn(-c2ccccc2)nc1-c1ccccn1 | -11.6% (inactive) | –
65 | CCOc1ccc(/C=N/NC(N)=S)cc1 | – | 1 µM (active)
66 | COc1ccc(-c2nc(=N)sn2-c2ccccc2)cc1 | -26.5% (inactive) | –
67 | CC1(C)OC(=O)C2=C(C[C@@H](C3CC3)O[C@H]2CCc2cccc(Cl)c2)O1 | -2.21% (inactive) | –
68 | Cc1cccc(NC(=O)c2nnn(-c3cccc(C(F)(F)F)c3)c2N)c1 | -9.05% (inactive) | –
69 | CC(C)(C)c1ccc(C(=O)C[n+]2cccc3cc(Cl)ccc32)cc1 | 313% (inactive) | –

Row | SMILES | activity change, negative = inhibition | Potency
70 | O=C(Nc1ccccc1Cl)/C(Cl)=C(\Cl)S(=O)c1ccccc1 (configuration not stated) | – | 10 µM (active)
71 | COc1ccc(C2=Nc3ccccc3NC(=O)C2N(C(=O)c2cc3ccccc3[nH]2)c2ccccc2)cc1 (configuration not stated) | 9.83% (inactive) | –
72 | CCOC(=O)C1CCCN(C(=O)/C=C/c2ccc(OC)cc2)C1 (configuration not stated) | -0.189% (inactive) | –
73 | COC(=O)c1ccc(COc2ccc(/C=N/NC(=O)C(=O)Nc3ccc(OC)cc3)cc2OC)o1 | 4.27% [at 7.34 µM] (inactive) | –
74 | NC(=S)N/N=C/c1coc2cc(Cl)ccc2c1=O | -2.91% (inactive) | –
75 | CS(=O)c1ccc(/C=C2\C=Cc3ccccc32)cc1 (configuration not stated) | 3.52% (inactive) | –
76 | Cc1ccccc1-c1csc(C(O)c2cccc(Cl)c2)n1 (configuration not stated) | -11.5% (inactive) | –
77 | CC(=O)N1Cc2cc(C(=O)NCc3cccc(F)c3)nc(-c3cccc(C4=CCCC4)c3)c2[C@H]1CCO | -20.8% (inactive) | –
78 | COC(=O)c1ccc2nc(-c3ccccc3)c(Cc3ccc(OC)cc3C)n2c1 | 1.02% (inactive) | –
79 | Cc1ccc2nc(-c3ccccc3)c(CC3CCCCC3)n2c1 | -3.43% (inactive) | –
80 | COc1cc2nc(N3CCCN(C)CC3)nc(NC3CC3)c2cc1OC | -26.8% (inactive) | –
81 | C#CCOCCOCCOCCNc1nc(N2CCN(C(=O)CCCCCCCCCCNC(=O)Cn3cc(CCCCCN)nn3)CC2)nc(N2CCN(C(=O)CCCCCCCCCCNC(=O)[C@H](CO)n3cc(CCCSC)nn3)CC2)n1 | – | 10 µM (active)
82 | CC(=CCOc1ccc2ccc(=O)oc2c1)C1=CC(=O)C(C)(C)O1 | – | 3.55 µM (active)
83 | CCN(CC)c1ncnc2c1ncn2[C@H]1CN(Cc2cccs2)C[C@@H](CO)O1 | -4.26% (inactive) | –
84 | CC1(C(=O)O)CCCN(C(=O)/C=C/c2ccccc2)C1 (configuration not stated) | -5.44% (inactive) | –
85 | CC=CCn1c(SCCCc2ccccc2)nc2c1c(=O)[nH]c(=O)n2C | -14.7% (inactive) | –
86 | C#CCOCCOCCOCCNc1nc(N2CCN(C(=O)[C@H](C(C)C)n3cc(CCO)nn3)CC2)nc(N2CCN(C(=O)[C@H]([C@@H](C)CC)n3cc(CCCN=C(N)N)nn3)CC2)n1 | -7.34% (inactive) | –
87 | Cc1ccccc1-c1ccc(Nc2ccc(C(=O)N3CCOCC3)cc2)nn1 | -11.8% (inactive) | –
88 | Cc1ccc(S(=O)(=O)N2CCN(c3ncnc4ccccc34)CC2)cc1 | -26.6% (inactive) | –
89 | CCC(C)(O)C(=O)OC1C(=O)OC2CC3C(C)=CC(=O)C(O)C3(C)C3C4(O)OCC23C1C(C)C4O (configuration not stated) | – | 0.316 µM (active)
90 | CCC(C(=O)NCc1ccccc1)n1c(Cc2cc(F)cc(F)c2)nc2ccccc21 (configuration not stated) | -13.7% (inactive) | –
91 | COc1ccc(NC(=O)c2cnc(NS(=O)(=O)c3ccccc3)nc2)cc1 | -3.79% (inactive) | –
92 | COc1ccc(/C=C/c2ccnc3ccccc23)cc1OC | -15.9% (inactive) | –
